About 83,000 compounds went through this panel and 20% of them were active in at least one assay; those are over-represented in the sample as a whole.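 Cell lines were cultured in 96-well plates, exposed to a single compound concentration, and assessed for percent growth 48 hours later.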 Calls of active or inactive are those of the source. Rule for the calls: active = growth percent below 10; inactive = the rest.
Experiments:
Assay in all cases: NCI-60 one-dose screen, 48 h (100 = growth as untreated, 0 = no growth, -100 = all killed)
Settings in all cases: 10 µM unless noted
NCI-H23 lung = tested on: NCI-H23 lung
NCI-H226 lung = tested on: NCI-H226 lung
NCI-H322M lung = tested on: NCI-H322M lung
HOP-62 NSCLC = tested on: HOP-62 NSCLC
NCI-H460 lung = tested on: NCI-H460 lung
NCI-H522 lung = tested on: NCI-H522 lung
A549/ATCC NSCLC = tested on: A549/ATCC NSCLC
786-0 renal = tested on: 786-0 renal
COLO 205 colon = tested on: COLO 205 colon
DU-145 prostate = tested on: DU-145 prostate
K-562 leukemia = tested on: K-562 leukemia
MDA-MB-231 breast = tested on: MDA-MB-231 breast
RXF 393 renal = tested on: RXF 393 renal
SF-268 CNS = tested on: SF-268 CNS
SF-295 CNS = tested on: SF-295 CNS
SF-539 CNS = tested on: SF-539 CNS
UACC-257 melanoma = tested on: UACC-257 melanoma
M14 melanoma = tested on: M14 melanoma

Measured: growth

Nc1nc(N)c2c(n1)NC(c1ccc(Cl)cc1)CC(c1ccc(Nc3nc(NCCO)nc(N4CCOCC4)n3)cc1)=N2 (stereo unspecified)
inactive: NCI-H23 lung 85.2% | NCI-H226 lung 82% | NCI-H322M lung 95.5% | HOP-62 NSCLC 80.2% | NCI-H460 lung 79.8% | NCI-H522 lung 65.8% | A549/ATCC NSCLC 86.3% | 786-0 renal 67.8% | COLO 205 colon 72.6% | DU-145 prostate 86.1% | K-562 leukemia 31.1% | MDA-MB-231 breast 80.5% | RXF 393 renal 61.2% | SF-268 CNS 61.8% | SF-295 CNS 76.2% | SF-539 CNS 78.4% | UACC-257 melanoma 84.6% | M14 melanoma 88.1%

N#Cc1cn(Cc2ccc(Cl)cc2Cl)c(C(=O)c2ccc(Br)cc2)c1N
inactive: NCI-H23 lung 93.8% | NCI-H226 lung 75.6% | NCI-H322M lung 95% | HOP-62 NSCLC 82.6% | NCI-H460 lung 95.9% | NCI-H522 lung 91.2% | A549/ATCC NSCLC 98.2% | 786-0 renal 99.1% | COLO 205 colon 114% | DU-145 prostate 99.7% | K-562 leukemia 94.9% | MDA-MB-231 breast 88.2% | RXF 393 renal 95.8% | SF-268 CNS 92.7% | SF-295 CNS 83.7% | SF-539 CNS 81.4% | UACC-257 melanoma 92.1% | M14 melanoma 98%

CCO/C=N/C1=C(C#N)C(c2ccc(Cl)cc2)c2sc3c(CC)cccc3c2O1 (stereo unspecified)
inactive: NCI-H23 lung 22% | NCI-H226 lung 54.7% | NCI-H322M lung 43.3% | HOP-62 NSCLC 45.1% | A549/ATCC NSCLC 30% | 786-0 renal 41.9% | COLO 205 colon 14% | DU-145 prostate 13.6% | K-562 leukemia 11.4% | MDA-MB-231 breast 37.2% | SF-268 CNS 58.3% | UACC-257 melanoma 70.3%
active: NCI-H460 lung 9.19% | NCI-H522 lung 7.65% | RXF 393 renal -27.7% | SF-295 CNS -12.1% | SF-539 CNS -3.86% | M14 melanoma 8.6%

O=C(CN1CCN(c2cc(=O)n(-c3ccccc3)c3ccccc23)CC1)Nc1cccc(C(F)(F)F)c1
inactive: NCI-H23 lung 55.5% | NCI-H226 lung 56.6% | NCI-H322M lung 82.4% | HOP-62 NSCLC 70.6% | NCI-H460 lung 57.9% | NCI-H522 lung 56.5% | A549/ATCC NSCLC 51.8% | 786-0 renal 80.5% | COLO 205 colon 68.5% | DU-145 prostate 64.7% | K-562 leukemia 23.4% | MDA-MB-231 breast 68.7% | RXF 393 renal 62.2% | SF-268 CNS 66.2% | SF-295 CNS 59% | SF-539 CNS 71.5% | UACC-257 melanoma 38.8% | M14 melanoma 60.5%

COc1ccccc1-n1cc(C#N)c(N)c1C(=O)c1ccc(C)cc1
inactive: NCI-H23 lung 89.4% | NCI-H226 lung 98.4% | NCI-H322M lung 90.8% | HOP-62 NSCLC 77.7% | NCI-H460 lung 101% | NCI-H522 lung 64% | A549/ATCC NSCLC 89.8% | 786-0 renal 94.8% | COLO 205 colon 95.6% | DU-145 prostate 99.2% | K-562 leukemia 28.4% | MDA-MB-231 breast 90.9% | RXF 393 renal 76.6% | SF-268 CNS 90.6% | SF-295 CNS 74.1% | SF-539 CNS 97% | UACC-257 melanoma 78.3% | M14 melanoma 59.8%

Cc1ccc(C2=NN(C)C(=O)C3(CCCC3)C2)cc1
inactive: NCI-H23 lung 106% | NCI-H226 lung 105% | NCI-H322M lung 103% | HOP-62 NSCLC 114% | NCI-H460 lung 112% | NCI-H522 lung 103% | A549/ATCC NSCLC 99.5% | 786-0 renal 103% | COLO 205 colon 115% | DU-145 prostate 107% | K-562 leukemia 107% | MDA-MB-231 breast 104% | RXF 393 renal 124% | SF-268 CNS 98.1% | SF-295 CNS 101% | SF-539 CNS 103% | UACC-257 melanoma 100% | M14 melanoma 108%

Cc1ccc(S(=O)(=O)N(CC[C@@H]2C[C@H]2c2cc3ccccc3o2)S(=O)(=O)c2ccc(C)cc2)cc1
inactive: NCI-H23 lung 90.8% | NCI-H226 lung 79% | NCI-H322M lung 95.4% | HOP-62 NSCLC 115% | NCI-H460 lung 104% | NCI-H522 lung 85.3% | A549/ATCC NSCLC 94.9% | 786-0 renal 99.7% | COLO 205 colon 115% | DU-145 prostate 98.7% | K-562 leukemia 83.1% | MDA-MB-231 breast 83.6% | RXF 393 renal 103% | SF-268 CNS 98.1% | SF-295 CNS 101% | SF-539 CNS 101% | UACC-257 melanoma 84.9% | M14 melanoma 99%

O=C(CN1CCN(c2cc(=O)[nH]c3ccc(F)cc23)CC1)Nc1ccc(Cl)cc1
active: RXF 393 renal -3.61%
inactive: NCI-H23 lung 61.9% | NCI-H226 lung 16.5% | NCI-H322M lung 80.2% | HOP-62 NSCLC 43.9% | NCI-H460 lung 41.1% | NCI-H522 lung 13.1% | A549/ATCC NSCLC 71.8% | 786-0 renal 36.3% | COLO 205 colon 112% | DU-145 prostate 78.1% | K-562 leukemia 78.8% | MDA-MB-231 breast 62.2% | SF-268 CNS 38.3% | SF-295 CNS 67.2% | SF-539 CNS 56.9% | UACC-257 melanoma 65% | M14 melanoma 85%

O=C(CN1CCN(c2cc(=O)n(-c3ccccc3)c3ccccc23)CC1)Nc1nc(-c2ccccc2)cs1
inactive: NCI-H23 lung 60.8% | NCI-H226 lung 48.2% | NCI-H322M lung 89.4% | HOP-62 NSCLC 66.4% | NCI-H460 lung 32.2% | NCI-H522 lung 66.5% | A549/ATCC NSCLC 56.2% | 786-0 renal 89.3% | COLO 205 colon 60.1% | DU-145 prostate 72.7% | K-562 leukemia 22.4% | MDA-MB-231 breast 62.6% | RXF 393 renal 76.9% | SF-268 CNS 79.2% | SF-295 CNS 66.7% | SF-539 CNS 77.1% | UACC-257 melanoma 48.5% | M14 melanoma 69.7%

O=C(CCn1c[n+](CC(=O)c2ccc(-c3ccccc3)cc2)c2ccccc21)Nc1cccc2cccnc12
inactive: NCI-H23 lung 60.2% | NCI-H226 lung 57% | NCI-H322M lung 82.8% | HOP-62 NSCLC 94.4% | NCI-H460 lung 55.3% | NCI-H522 lung 41.7% | A549/ATCC NSCLC 89.8% | 786-0 renal 71.5% | COLO 205 colon 44.2% | DU-145 prostate 78.9% | K-562 leukemia 22.9% | MDA-MB-231 breast 49.6% | RXF 393 renal 69.6% | SF-268 CNS 55% | SF-295 CNS 89.6% | SF-539 CNS 75.5% | UACC-257 melanoma 23.6% | M14 melanoma 49.1%

CCO/C=N/C1=C(C#N)C(c2ccc(Cl)cc2)c2sc3c(C)cccc3c2O1 (stereo unspecified)
active: NCI-H460 lung 4.89% | NCI-H522 lung 8.93% | COLO 205 colon 4.67% | K-562 leukemia 7.31% | RXF 393 renal -27.6% | SF-295 CNS -19.3% | SF-539 CNS -11.5% | M14 melanoma 1.8%
inactive: NCI-H23 lung 25.2% | NCI-H226 lung 51.1% | NCI-H322M lung 43.6% | HOP-62 NSCLC 41.4% | A549/ATCC NSCLC 26.9% | 786-0 renal 29.1% | DU-145 prostate 19.2% | MDA-MB-231 breast 24.4% | SF-268 CNS 51.1% | UACC-257 melanoma 76.2%

COc1cc2nc(Cl)nc(Nc3cccc(C4=Nc5c(N)nc(N)nc5NC(c5ccccc5)C4)c3)c2cc1OC (stereo unspecified)
active: K-562 leukemia 6.71%
inactive: NCI-H23 lung 83.5% | NCI-H226 lung 86.9% | NCI-H322M lung 92.9% | HOP-62 NSCLC 39.6% | NCI-H460 lung 87.4% | NCI-H522 lung 76.5% | A549/ATCC NSCLC 87.5% | 786-0 renal 77.5% | COLO 205 colon 99.8% | DU-145 prostate 85.9% | MDA-MB-231 breast 90.4% | RXF 393 renal 84.5% | SF-268 CNS 84.3% | SF-295 CNS 75.8% | SF-539 CNS 99.8% | UACC-257 melanoma 108% | M14 melanoma 90.1%

Reference: PubChem BioAssay (NCI)
